Inconclusive results are not listed. The source made the active and inactive calls. Unless noted, the call rests on the fitted dose curve; in most records, active means well fitted curve in the direction sought with a large enough effect in the repeat runs; inconclusive means weak or mixed curves; inactive means no such curve, though single readings can be large; an effect the other way counts as inactive or inconclusive.
Experiments:
[1] = target: Progesterone receptor (Homo sapiens) (UniProt P06401); test: qHTS assay to identify small molecule agonists of the progesterone receptor (PR) signaling pathway (AID 1346784; calls by dose curve; further: nearly all actives have a fitted effect of over 30% in size)
In short: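 Compounds were tested for PR agonism in HEK 293T cells bearing a beta-lactamase gene under UAS control. Treatment lasted 16 hr at 37C; signal came from fluorescence of a FRET substrate.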

[2] = target: Progesterone receptor (Homo sapiens) (UniProt P06401); test: qHTS assay to identify small molecule antagonists of the progesterone receptor (PR) signaling pathway (AID 1346795; active means well fitted inhibition curve with a large enough effect in the signal ratio in the repeat runs, not every such curve was filed as active; the % refers to the signal ratio; further: potency means the concentration at half of the fitted maximal effect)
In short: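 In HEK293T cells bearing the PR-UAS-bla reporter, compound effects on promegestone-driven (1 nM) beta-lactamase expression are assessed after 16 hr using a fluorescent FRET substrate incubated 2 hr at room temperature.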

[3] = qHTS assay to identify small molecule antagonists of the progesterone receptor (PR) signaling pathway - cell viability counter screen (AID 1346798); further: nearly all actives have a fitted effect of over 50% in size; further: potency means the concentration at half of the fitted maximal effect
In short: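 Following a 4 hr attachment, PR-UAS-bla HEK293T cells in charcoal-stripped FBS medium were exposed to compounds with R5020 for 16 hr; CellTiter-Glo was added and luminescence read after 30 min at room temperature.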

[4] = qHTS assay to identify small molecule agonists of the progesterone receptor (PR) signaling pathway - cell viability counter screen (AID 1346799; calls by dose curve; further: nearly all actives have a fitted effect of over 45% in size; further: potency means the concentration at half of the fitted maximal effect)
In short: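 Here, 3,000 PR-UAS-bla HEK293T cells per well were treated with compounds for 16 hr after a 6 hr preincubation at 37C and 5% CO2; cell viability is the CellTiter-Glo luminescence signal.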

[5] = qHTS assay to identify small molecule antagonists of the TGF-beta/Smad signaling pathway - cell viability counter screen (AID 1346824); further: nearly all actives have a fitted effect of over 50% in size
In short: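 SBE-bla HEK 293T cells, incubated overnight, then compound plus 0.25 ng/mL TGF-beta1 (stock added) for 5 hr at 37 C. Viability was read in the same wells by CellTiter-Glo luminescence after 30 min at room temperature.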

[6] = qHTS assay to identify small molecule agonists of the TGF-beta/Smad signaling pathway - cell viability counter screen (AID 1346829); further: top concentration of the series differs between compounds; nearly all actives have a fitted effect of over 45% in size
In short: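 After overnight seating at 37 C and 5% CO2, reporter cells got compounds for 5 hr and FRET substrate for 2 hr; cell viability then came from CellTiter-Glo luminescence.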

[7] = qHTS assay to identify small molecule agonists of the TGF-beta/Smad signaling pathway (AID 1346859; active means well fitted activation curve with a large enough effect in the signal ratio in the repeat runs, not every such curve was filed as active; the % refers to the signal ratio; further: series mostly up to about 77 µM)
In short: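 Each well held 4,000 SBE-bla HEK 293T cells incubated overnight before compound addition; 5 hr later the cleavable FRET substrate went on for 2 hr at room temperature, and fluorescence was read at two emissions.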

[8] = target: Thyrotropin-releasing hormone receptor (Homo sapiens) (UniProt P34981); test: qHTS assay to identify small molecule antagonists of the thyrotropin-releasing hormone receptor (TRHR) signaling pathway (AID 1346877; active means well fitted inhibition curve with a large enough effect in the repeat runs, not every such curve was filed as active; further: series mostly up to about 51 µM)
In short: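 TRHR-expressing HEK293 cells were seeded, cultured 18 h at 37 °C, then loaded with calcium dye for 2 h. Compounds were pre-incubated 5 min at room temperature before 1 nM TRH (final) was added, and kinetic fluorescence was recorded for 3 min.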

[9] = target: Thyrotropin-releasing hormone receptor (Homo sapiens) (UniProt P34981); test: qHTS assay to identify small molecule agonists of the thyrotropin-releasing hormone receptor (TRHR) signaling pathway (AID 1346891; calls by dose curve; further: series mostly up to about 58 µM)
In short: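 Screening of agonists relied on calcium signalling in HEK293 cells expressing human TRHR: dye loading 2 h at 37 °C preceded compound addition and a 3-min fluorescence time course.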

[10] = Caspase-3/7 induction in HepG2 cells by small molecules, qHTS assay (AID 1346978); further: nearly all actives have a fitted effect of over 15% in size
In short: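 Wild-type HepG2 cells, 2,000/well, settled 5 hr at 37 C and 5% CO2, then compound-treated for 17 hr; caspase-3/7 activity read by luminescent Caspase-Glo 3/7 after 30 min at room temperature.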

[11] = Caspase-3/7 induction in CHO-K1 cells by small molecules, qHTS cell viability counter screen (AID 1346979); further: nearly all actives have a fitted effect of over 35% in size; further: potency means the concentration at half of the fitted maximal effect
In short: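 CellTiter-Fluor viability check, qHTS format: wild-type CHO-K1, 16hr compound treatment, 1hr reagent incubation, fluorescence read.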

[12] = Caspase-3/7 induction in CHO-K1 cells by small molecules, qHTS assay (AID 1346980); further: nearly all actives have a fitted effect of over 15% in size
In short: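 Wild-type CHO-K1 cells exposed to compounds for 17hr at 37 C, 5% CO2. Caspase-3/7 activity then measured by Caspase-Glo 3/7 luminescence after 30min at room temperature.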

[13] = Caspase-3/7 induction in HepG2 cells by small molecules, qHTS cell viability counter screen (AID 1346981); further: nearly all actives have a fitted effect of over 30% in size; further: potency means the concentration at half of the fitted maximal effect
In short: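 Wild-type HepG2 cells (2,000/well) were allowed to settle for 5 hr at 37 C, 5% CO2, then dosed with compounds in DMSO by pin transfer. After 16 hr at 37 C, CellTiter-Fluor was added and fluorescence read 1 hr later.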

[14] = target: Nuclear receptor subfamily 1 group I member 2 (Homo sapiens) (UniProt O75469); test: Human pregnane X receptor (PXR) small molecule agonists, qHTS assay (AID 1346982); further: nearly all actives have a fitted effect of over 35% in size; further: potency means the concentration at half of the fitted maximal effect
In short: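 PXR-Luc HepG2 cells (CYP3A4 promoter-driven luciferase) were seeded in medium with 5% charcoal-stripped FBS, left 5 hr at 37 C, then exposed to compounds in DMSO for 24 hr. Luminescence was read after ONE-Glo addition.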

[15] = target: Cytochrome P450 2D6 (Homo sapiens) (UniProt P10635); test: Cytochrome P450 Family 2 Subfamily D Member 6 (CYP2D6) small molecule antagonists: luciferase reporter qHTS assay (AID 1671196); further: nearly all actives have a fitted effect of over 50% in size; further: potency means the concentration at half of the fitted maximal effect
In short: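 CYP2D6 enzyme–substrate mix was held with compound for 10 min at room temperature, then NADPH regeneration solution was added and the reaction ran 1 h at room temperature. Luciferin product was detected by luminescence after 20 min with detection reagent.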

[16] = target: Cytochrome P450 2C19 (Homo sapiens) (UniProt P33261); test: Cytochrome P450 Family 2 Subfamily C Member 19 (CYP2C19) small molecule antagonists: luciferase reporter qHTS assay (AID 1671197); further: nearly all actives have a fitted effect of over 65% in size; further: potency means the concentration at half of the fitted maximal effect
In short: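 Inhibition of CYP2C19 was scored from loss of luminescence in a P450-Glo proluciferin substrate assay, NADPH-started and run 1 h at 37C, with ketoconazole as positive control.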

[17] = Human pregnane X receptor (PXR) small molecule agonists, qHTS cell viability counter screen (AID 1346977); further: nearly all actives have a fitted effect of over 50% in size; further: potency means the concentration at half of the fitted maximal effect
In short: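 Tox21 qHTS format; PXR-Luc HepG2, 2,000/well, charcoal-stripped FBS 5%. Cpd exposure 24hr. Read: CellTiter-Fluor fluorescence, multiplexed with luciferase.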

[18] = target: Nuclear receptor subfamily 1 group I member 2 (Rattus norvegicus) (UniProt Q9R1A7); test: Rat pregnane X receptor (rPXR) activation by small molecules, qHTS assay (AID 1346983); details: rPXR luciferase reporter cells, One-Glo luminescence, 24 h; max activation: stronger effect = higher value; further: nearly all actives have a fitted effect of over 20% in size
In short: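 Cell-based rPXR activation assay: rPXR cells, 2,000 per well, rested 5hr at 37 C, then exposed to compounds in DMSO for 24 hr at 37 C. Luciferase activity read by One-Glo luminescence after 30 min at room temperature.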

[19] = target: Nuclear receptor subfamily 1 group I member 2 (Homo sapiens) (UniProt O75469); test: CYP3A4 induction through human pregnane X receptor (PXR) by small molecules, qHTS assay (AID 1346984); further: nearly all actives have a fitted effect of over 40% in size; further: potency means the concentration at half of the fitted maximal effect
In short: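 DPX-2 cells (HepG2 co-transfected with PXR and CYP3A4 promoter-luciferase) treated with compounds 24 h at 37C; luciferin-IPA CYP3A4 substrate 3uM final added for 3 h, then One-Glo; luminescence read. qHTS format.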
On the % scale 0 is the no-effect control and ±100 the full control effect.

Sequence of Nuclear receptor subfamily 1 group I member 2 (Rattus norvegicus) (Q9R1A7 whole entry, looked up): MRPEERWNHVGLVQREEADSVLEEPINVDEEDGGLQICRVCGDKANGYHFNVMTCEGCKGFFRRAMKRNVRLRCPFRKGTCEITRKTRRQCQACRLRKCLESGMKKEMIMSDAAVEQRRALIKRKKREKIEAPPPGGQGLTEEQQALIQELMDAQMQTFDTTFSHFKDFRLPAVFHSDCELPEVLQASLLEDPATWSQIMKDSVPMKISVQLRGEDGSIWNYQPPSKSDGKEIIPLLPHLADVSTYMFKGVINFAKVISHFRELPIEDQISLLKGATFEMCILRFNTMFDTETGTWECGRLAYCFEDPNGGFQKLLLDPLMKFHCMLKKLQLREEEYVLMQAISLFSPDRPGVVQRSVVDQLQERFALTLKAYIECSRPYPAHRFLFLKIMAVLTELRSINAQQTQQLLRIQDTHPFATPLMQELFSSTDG
Sequence of Progesterone receptor (Homo sapiens) (P06401 whole entry, looked up): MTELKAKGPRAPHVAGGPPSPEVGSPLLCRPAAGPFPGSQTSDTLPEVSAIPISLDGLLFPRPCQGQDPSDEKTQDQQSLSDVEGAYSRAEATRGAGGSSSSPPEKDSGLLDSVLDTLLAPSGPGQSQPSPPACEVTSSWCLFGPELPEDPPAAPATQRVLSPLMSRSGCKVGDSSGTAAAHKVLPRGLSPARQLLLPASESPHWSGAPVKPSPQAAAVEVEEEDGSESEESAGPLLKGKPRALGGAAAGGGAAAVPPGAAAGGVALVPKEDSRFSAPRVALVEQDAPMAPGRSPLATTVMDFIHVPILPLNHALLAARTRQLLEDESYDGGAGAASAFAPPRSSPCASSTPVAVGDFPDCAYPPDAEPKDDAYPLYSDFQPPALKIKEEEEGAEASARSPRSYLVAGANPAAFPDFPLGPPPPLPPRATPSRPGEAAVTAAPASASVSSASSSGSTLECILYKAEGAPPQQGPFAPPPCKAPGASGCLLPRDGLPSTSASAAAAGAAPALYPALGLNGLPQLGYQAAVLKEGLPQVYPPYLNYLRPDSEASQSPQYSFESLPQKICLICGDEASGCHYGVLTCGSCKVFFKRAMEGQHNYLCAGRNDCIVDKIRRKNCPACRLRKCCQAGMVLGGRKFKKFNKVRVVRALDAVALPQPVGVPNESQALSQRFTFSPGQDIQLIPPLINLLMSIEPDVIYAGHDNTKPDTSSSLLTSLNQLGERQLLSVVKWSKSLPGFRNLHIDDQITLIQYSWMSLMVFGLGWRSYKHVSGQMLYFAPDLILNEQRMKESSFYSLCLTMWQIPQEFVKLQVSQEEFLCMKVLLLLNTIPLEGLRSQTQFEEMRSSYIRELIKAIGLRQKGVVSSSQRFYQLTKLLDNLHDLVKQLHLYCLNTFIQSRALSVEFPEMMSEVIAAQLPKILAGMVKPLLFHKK
Sequence of Nuclear receptor subfamily 1 group I member 2 (Homo sapiens) (O75469 whole entry, looked up): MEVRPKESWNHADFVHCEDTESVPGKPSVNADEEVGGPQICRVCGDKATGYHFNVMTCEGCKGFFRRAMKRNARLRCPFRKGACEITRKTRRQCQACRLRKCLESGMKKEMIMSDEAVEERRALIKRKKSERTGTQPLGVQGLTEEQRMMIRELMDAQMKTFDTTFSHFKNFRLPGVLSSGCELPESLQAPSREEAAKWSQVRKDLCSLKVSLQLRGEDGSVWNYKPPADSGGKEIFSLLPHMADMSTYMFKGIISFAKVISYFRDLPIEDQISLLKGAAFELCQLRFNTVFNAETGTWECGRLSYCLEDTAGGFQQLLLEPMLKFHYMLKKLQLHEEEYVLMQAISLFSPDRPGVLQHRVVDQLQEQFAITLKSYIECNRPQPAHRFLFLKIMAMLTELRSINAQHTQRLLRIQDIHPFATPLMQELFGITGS
Sequence of Cytochrome P450 2D6 (Homo sapiens) (P10635 whole entry, looked up): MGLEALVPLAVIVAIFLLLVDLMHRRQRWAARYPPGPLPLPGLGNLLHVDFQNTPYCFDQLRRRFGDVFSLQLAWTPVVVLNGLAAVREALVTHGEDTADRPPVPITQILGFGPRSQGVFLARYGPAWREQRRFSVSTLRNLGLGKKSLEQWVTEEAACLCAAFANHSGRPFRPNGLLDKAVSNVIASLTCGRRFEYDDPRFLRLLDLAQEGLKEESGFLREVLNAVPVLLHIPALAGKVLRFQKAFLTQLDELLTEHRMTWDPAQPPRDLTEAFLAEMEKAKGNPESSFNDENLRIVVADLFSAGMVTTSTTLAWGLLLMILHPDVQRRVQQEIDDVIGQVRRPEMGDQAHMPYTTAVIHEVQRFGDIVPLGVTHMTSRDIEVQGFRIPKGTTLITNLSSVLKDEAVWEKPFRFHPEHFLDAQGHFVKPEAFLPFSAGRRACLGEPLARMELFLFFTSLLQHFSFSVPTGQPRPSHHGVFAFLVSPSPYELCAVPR
Sequence of Cytochrome P450 2C19 (Homo sapiens) (P33261 whole entry, looked up): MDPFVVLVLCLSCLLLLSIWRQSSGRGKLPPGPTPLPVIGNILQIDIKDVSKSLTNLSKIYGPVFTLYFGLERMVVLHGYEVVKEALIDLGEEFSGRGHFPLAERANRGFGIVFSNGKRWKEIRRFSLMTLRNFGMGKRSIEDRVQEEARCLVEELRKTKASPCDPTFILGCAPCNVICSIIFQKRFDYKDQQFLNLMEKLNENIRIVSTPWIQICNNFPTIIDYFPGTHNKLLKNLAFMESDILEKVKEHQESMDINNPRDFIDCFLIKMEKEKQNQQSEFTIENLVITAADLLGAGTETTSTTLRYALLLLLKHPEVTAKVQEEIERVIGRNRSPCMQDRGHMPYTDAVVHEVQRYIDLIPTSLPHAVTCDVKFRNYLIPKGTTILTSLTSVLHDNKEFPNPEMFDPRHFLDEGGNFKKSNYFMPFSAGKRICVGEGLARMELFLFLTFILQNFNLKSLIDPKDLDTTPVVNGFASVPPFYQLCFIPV
Sequence of Thyrotropin-releasing hormone receptor (Homo sapiens) (P34981 whole entry, looked up): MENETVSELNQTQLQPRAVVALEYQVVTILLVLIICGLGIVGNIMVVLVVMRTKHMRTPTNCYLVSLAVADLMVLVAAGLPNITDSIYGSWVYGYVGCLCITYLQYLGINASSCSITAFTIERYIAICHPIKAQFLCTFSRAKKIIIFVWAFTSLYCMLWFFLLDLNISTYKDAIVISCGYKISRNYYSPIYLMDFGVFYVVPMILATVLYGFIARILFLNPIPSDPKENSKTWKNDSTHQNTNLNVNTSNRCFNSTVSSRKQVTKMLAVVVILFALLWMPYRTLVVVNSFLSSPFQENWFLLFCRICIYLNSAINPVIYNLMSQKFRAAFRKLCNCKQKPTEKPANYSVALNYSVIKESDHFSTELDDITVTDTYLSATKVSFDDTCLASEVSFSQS

COc1cc(Cl)ccc1Oc1ccc(Cl)cc1Cl
active: Potency [2] 8.39 µM | Potency [14] 26.5 µM | Potency [16] 1.23 µM
inactive: Potency [1] | Potency [3] | Potency [4] | Potency [5] | outcome [6] | Potency [7] | outcome [8] | Potency [9] | Potency [10] | Potency [11] | Potency [12] | Potency [13] | Potency [15]

CNCCCCOc1ccccc1Cc1ccccc1
inactive: Potency [1] | Potency [5] | Potency [7] | outcome [8] | Potency [9] | Potency [12] | Potency [13] | Potency [14]
active: Potency [2] 26.6 µM | Potency [3] 6.68 µM | Potency [4] 6.68 µM | Potency [15] 2.45 µM

COC(C)OC
inactive: Potency [1] | Potency [2] | Potency [3] | Potency [4] | Potency [5] | outcome [6] | outcome [8] | Potency [9] | Potency [17] | Potency [10] | Potency [11] | Potency [12] | Potency [13] | Potency [14] | Potency [15]

CCN(CC)c1ccc(C(=C2C=CC(=[N+](CC)CC)C=C2)c2cc(S(=O)(=O)O)ccc2S(=O)(=O)[O-])cc1
active: Potency [17] 15 µM | Potency [11] 26.6 µM | Potency [13] 23.7 µM | Potency [15] 13.8 µM | Potency [16] 12.3 µM
inactive: Potency [1] | Potency [2] | Potency [3] | Potency [4] | Potency [7] | outcome [8] | Potency [9] | Potency [10] | Potency [12]

OC(C#CCN1CCCC1)(c1ccccc1)c1ccccc1
inactive: Potency [1] | Potency [2] | Potency [3] | Potency [4] | Potency [5] | outcome [6] | outcome [8] | Potency [9] | Potency [10] | Potency [11] | Potency [12] | Potency [13] | max activation [18] 1.06%
active: Potency [14] 23.7 µM | Potency [19] 15.8 µM | Potency [15] 11 µM | Potency [16] 2.45 µM

C[N+]1(CC2COC(c3ccccc3)(C3CCCCC3)O2)CCCCC1 (configuration not stated)
inactive: Potency [1] | Potency [2] | Potency [3] | Potency [4] | Potency [5] | outcome [6] | Potency [17] | Potency [10] | Potency [11] | Potency [12] | Potency [13] | Potency [14] | max activation [18] -1.36% | Potency [19] | Potency [16]
active: Potency [15] 0.977 µM

C[C@@H](c1ncncc1F)C(O)(Cn1cncn1)c1ccc(F)cc1F (some centres not stated)
inactive: Potency [1] | Potency [2] | Potency [3] | Potency [4] | Potency [5] | outcome [6] | outcome [8] | Potency [9] | Potency [10] | Potency [11] | Potency [12] | Potency [13] | Potency [15]

Cc1ccc(N=Nc2c(O)c(C(=O)O)cc3ccccc23)c(S(=O)(=O)O)c1
inactive: Potency [1] | Potency [2] | Potency [3] | Potency [4] | Potency [5] | outcome [6] | Potency [7] | outcome [8] | Potency [9] | Potency [10] | Potency [12] | Potency [15] | Potency [16]
active: Potency [11] 23.6 µM | Potency [13] 29.7 µM

O=CC1CC=CCC1 (configuration not stated)
active: Potency [15] 55.9 µM
inactive: Potency [1] | Potency [2] | Potency [3] | Potency [4] | Potency [5] | outcome [6] | outcome [8] | Potency [9] | Potency [17] | Potency [10] | Potency [11] | Potency [12] | Potency [13] | Potency [14] | Potency [16]

O=C1[C@H]2CCCC[C@H]2C(=O)N1CCCCN1CCN(c2nsc3ccccc23)CC1
inactive: Potency [1] | Potency [2] | Potency [3] | Potency [4] | Potency [5] | outcome [6] | Potency [7] | outcome [8] | Potency [9] | Potency [10] | Potency [12] | Potency [13] | max activation [18] 2.09% | Potency [16]
active: Potency [14] 5.31 µM

O=C(CS)Nc1ccccc1
active: Potency [16] 8.71 µM
inactive: Potency [1] | Potency [2] | Potency [3] | Potency [4] | Potency [5] | outcome [6] | outcome [8] | Potency [9] | Potency [17] | Potency [10] | Potency [11] | Potency [12] | Potency [13] | Potency [14] | Potency [15]

CCCCCC[C@@H](O)C/C=C\CCCCCCCC(=O)OC
active: Potency [16] 25.3 µM
inactive: Potency [1] | Potency [2] | Potency [3] | Potency [4] | Potency [5] | outcome [6] | outcome [8] | Potency [9] | Potency [10] | Potency [11] | Potency [12] | Potency [13] | Potency [15]

CC(C)(CO)[N+](=O)[O-]
inactive: Potency [1] | Potency [2] | Potency [3] | Potency [5] | outcome [6] | Potency [7] | outcome [8] | Potency [9] | Potency [10] | Potency [11] | Potency [12] | Potency [13] | Potency [14] | Potency [15]

CCN(CC)CCOC(=O)C(c1ccccc1)C1CCCCC1 (configuration not stated)
active: Potency [14] 13.3 µM | Potency [15] 1.1 µM
inactive: Potency [1] | Potency [2] | Potency [3] | Potency [5] | outcome [6] | Potency [7] | Potency [10] | Potency [12] | max activation [18] 1.58% | Potency [19]

CCc1c(C(=O)NN2CCCCC2)nn(-c2ccc(Cl)cc2Cl)c1-c1ccc(Br)cc1
inactive: Potency [1] | Potency [3] | Potency [5] | outcome [6] | outcome [8] | Potency [9] | Potency [10] | Potency [12] | Potency [15]
active: Potency [2] 3.44 µM | Potency [11] 27.3 µM | Potency [14] 48.6 µM

— PubChem BioAssay (Tox21)
